The panel holds about 83,000 compounds, 20% with a hit somewhere; the sample as a whole holds those more often.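 Activity criterion: percent growth below 10, measured after cells in 96-well plates were exposed to a single compound concentration for 48 hours.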 A number with no mark means an inactive call. The source made the active and inactive calls.

For eight compounds, growth results are on record in PubChem BioAssay (NCI).

Test systems include NCI-H23 lung; NCI-H226 lung; NCI-H322M lung; HOP-62 NSCLC; NCI-H460 lung; HOP-92 NSCLC; A549/ATCC NSCLC; 786-0 renal; COLO 205 colon; DU-145 prostate; K-562 leukemia; MALME-3M melanoma; MDA-MB-231 breast; RXF 393 renal; SF-268 CNS; SF-295 CNS; SF-539 CNS; UACC-257 melanoma; M14 melanoma.
Holding throughout (test): NCI-60 one-dose screen, 48 h (100 = growth as untreated, 0 = no growth, -100 = all killed)
Holding throughout (conditions): 10 µM unless noted

`N#Cc1c(-c2cccc(Cl)c2)cc(-c2cccc(F)c2)[nH]c1=O`: the growth in the assay with NCI-H23 lung was 96.3%; in the assay on NCI-H226 lung, 95.1%; in the assay with NCI-H322M lung it was 90.8%; in the assay with HOP-62 NSCLC, 93.4%; with NCI-H460 lung, 95.9%; in the assay with HOP-92 NSCLC, 55.3%. In addition, the growth is 84.5% with A549/ATCC NSCLC; 90.3% in the assay on 786-0 renal; 109% in the assay with COLO 205 colon; 98.6% with DU-145 prostate; 85.5% with K-562 leukemia; 99.9% in the assay on MALME-3M melanoma. In addition, the growth is 89.9% in the assay on MDA-MB-231 breast; 88.7% in the assay on RXF 393 renal; 95.6% in the assay on SF-268 CNS; 91.2% in the assay on SF-295 CNS; 94.3% in the assay on SF-539 CNS; 102% with UACC-257 melanoma. Moreover, in the assay with M14 melanoma, the growth is 101%.
With `COC(=O)[C@]12CC[C@@H](C)[C@H](C)[C@@H]1C1=CC[C@@H]3[C@@]4(C)C(C=O)=C[C@@](C)(COC(C)=O)[C@@H]4[C@H](O)C[C@@]3(C)[C@]1(C)CC2`, the growth was -12.8% (active) with NCI-H23 lung; -25.2% (active) in the assay on NCI-H226 lung; 28.3% in the assay on NCI-H322M lung; 8.74% (active) with HOP-62 NSCLC; -64.6% (active) in the assay on NCI-H460 lung; -6.92% (active) in the assay on HOP-92 NSCLC. Also, the growth is 1.47% (active) in the assay with A549/ATCC NSCLC; -36.2% (active) in the assay on 786-0 renal; -40.4% (active) with COLO 205 colon; -73.1% (active) in the assay on DU-145 prostate; 4.82% (active) in the assay on K-562 leukemia; -79.2% (active) in the assay with MALME-3M melanoma. Also, the growth in the assay on MDA-MB-231 breast was -39.2% (active); with RXF 393 renal, -82% (active); in the assay on SF-268 CNS, 1.2% (active); with SF-295 CNS, -30% (active); in the assay with SF-539 CNS it was -55.4% (active); in the assay with UACC-257 melanoma, -58.6% (active). The growth in the assay on M14 melanoma is -43.3% (active).
Regarding `CCOc1c(C#N)nnc2c(C#N)c(NC(=O)c3ccccc3)nn12`, the growth in the assay on NCI-H23 lung was 90.8%; with NCI-H226 lung, 92.6%; in the assay with NCI-H322M lung it was 95%; in the assay on HOP-62 NSCLC, 96.6%; in the assay on NCI-H460 lung, 111%; in the assay with HOP-92 NSCLC it was 89.3%. The growth in the assay with A549/ATCC NSCLC is 95%; with 786-0 renal, 98.4%; with COLO 205 colon, 107%; in the assay on DU-145 prostate, 109%; in the assay on K-562 leukemia it was 98.6%; in the assay on MALME-3M melanoma, 103%. Further, the growth with MDA-MB-231 breast is 100%; in the assay with RXF 393 renal it was 110%; in the assay on SF-268 CNS, 98.8%; in the assay on SF-295 CNS it was 104%; in the assay on SF-539 CNS, 95.3%; in the assay on UACC-257 melanoma, 97%. The growth in the assay with M14 melanoma is 99.1%.
For `Cc1ccc(C(=O)COc2cccc(/C=C3\Oc4ccccc4C3=O)c2)cc1`, the growth in the assay with NCI-H23 lung was 90.5%; in the assay with NCI-H226 lung, 80.9%; in the assay on NCI-H322M lung it was 101%; in the assay with HOP-62 NSCLC, 97.1%; in the assay with NCI-H460 lung it was 119%; with HOP-92 NSCLC, 89.8%. Besides, the growth in the assay on A549/ATCC NSCLC was 96.9%; in the assay with 786-0 renal it was 97.6%; in the assay on COLO 205 colon it was 115%; in the assay with DU-145 prostate, 123%; in the assay with K-562 leukemia, 75.8%; with MALME-3M melanoma, 106%. Further, the growth was 83.1% in the assay on MDA-MB-231 breast; 94.5% in the assay on RXF 393 renal; 120% in the assay with SF-268 CNS; 120% in the assay with SF-295 CNS; 103% in the assay with SF-539 CNS; 129% in the assay with UACC-257 melanoma. Moreover, the growth in the assay on M14 melanoma is 101%.
As to `COc1ccc(-c2cc(-c3cc(OC)ccc3OC)nc(SCC(=O)c3ccccc3)c2C#N)cc1`, the growth was 92.7% in the assay with NCI-H23 lung; 84.4% in the assay on NCI-H226 lung; 103% with NCI-H322M lung; 89.9% with HOP-62 NSCLC; 102% in the assay with NCI-H460 lung; 92.3% in the assay with HOP-92 NSCLC. For the same compound, the growth with A549/ATCC NSCLC was 92.7%; in the assay on 786-0 renal it was 109%; with COLO 205 colon, 97.8%; in the assay on DU-145 prostate, 106%; with K-562 leukemia, 105%; in the assay with MALME-3M melanoma, 88.9%. For the same compound, the growth is 94.4% in the assay with MDA-MB-231 breast; 97.2% with RXF 393 renal; 99% with SF-268 CNS; 104% in the assay on SF-295 CNS; 94.8% in the assay with SF-539 CNS; 101% with UACC-257 melanoma. Moreover, the growth in the assay with M14 melanoma is 98.1%.
On to `CCCCCCCCCCCCCCCCCCOc1ccc(CC(=O)OCC[N+]2(C)CCCC2)cc1`, for which the growth with NCI-H23 lung is 93.2%; in the assay with NCI-H226 lung it was 92.6%; with NCI-H322M lung, 102%; in the assay on HOP-62 NSCLC it was 101%; in the assay with NCI-H460 lung, 99.7%; with HOP-92 NSCLC, 110%. Moreover, the growth was 97.2% with A549/ATCC NSCLC; 96.2% in the assay with 786-0 renal; 107% in the assay on COLO 205 colon; 106% in the assay with DU-145 prostate; 92.2% with K-562 leukemia; 117% in the assay with MALME-3M melanoma. Moreover, the growth with MDA-MB-231 breast was 111%; in the assay with RXF 393 renal it was 101%; in the assay on SF-268 CNS, 104%; in the assay with SF-295 CNS it was 90.6%; in the assay with SF-539 CNS, 99.7%; in the assay on UACC-257 melanoma, 107%. The growth in the assay on M14 melanoma is 97.9%.
Consider `COc1ccc(-c2nc3c(c(=O)n2C(C)=O)C(c2ccc(Cl)cc2)c2sc4c(Cl)cccc4c2O3)cc1` (configuration not stated), for which the growth with NCI-H23 lung is 3.67% (active); in the assay on NCI-H226 lung, 15.8%; with NCI-H322M lung, -5.66% (active); in the assay with HOP-62 NSCLC it was -5.72% (active); with NCI-H460 lung it was -10.8% (active); in the assay with HOP-92 NSCLC it was -15.7% (active). Besides, the growth was -55% (active) in the assay with A549/ATCC NSCLC; -50.1% (active) in the assay on 786-0 renal; -62.3% (active) in the assay with COLO 205 colon; -5.67% (active) with DU-145 prostate; 2.48% (active) in the assay on K-562 leukemia; 39.8% with MALME-3M melanoma. Also, the growth in the assay with MDA-MB-231 breast is -41.2% (active); in the assay with RXF 393 renal, -27.4% (active); in the assay with SF-268 CNS, -9.95% (active); with SF-295 CNS, 1.12% (active); in the assay on SF-539 CNS, -51.8% (active); in the assay on UACC-257 melanoma, 12.2%. The growth in the assay on M14 melanoma was -36.3% (active).
Turning to `C=C1C(=O)O[C@H]2[C@H]1CC/C(COC(=O)C(=O)c1c[nH]c3ccc(OC)cc13)=C\CC[C@@]1(C)O[C@@H]21`, the growth is -28.1% (active) in the assay on NCI-H23 lung; -68.3% (active) with NCI-H226 lung; -70.5% (active) in the assay on NCI-H322M lung; -71.3% (active) in the assay on HOP-62 NSCLC; -53.9% (active) in the assay on NCI-H460 lung; -77.2% (active) in the assay on HOP-92 NSCLC. The growth is -62.7% (active) with A549/ATCC NSCLC; -91% (active) in the assay with 786-0 renal; -68.6% (active) in the assay on COLO 205 colon; -89.8% (active) with DU-145 prostate; -7.42% (active) in the assay on K-562 leukemia; -71.4% (active) with MALME-3M melanoma. In addition, the growth with MDA-MB-231 breast was -64.8% (active); in the assay on RXF 393 renal it was -93.1% (active); in the assay with SF-268 CNS, -53.2% (active); in the assay on SF-295 CNS it was 33.1%; in the assay with SF-539 CNS it was -97.4% (active); with UACC-257 melanoma, -93.9% (active). Also, in the assay with M14 melanoma, the growth is -79.1% (active).
